{"source": "PubChem BioAssay (EPA / NIEHS)", "note": "Results filed as inconclusive are left out. Activity calls are given as the source filed them. The calls were made as follows, unless noted: active = hit-call score of the fitted dose curve at least 0.9, where 1 is the maximum; inconclusive = response in the unintended direction; inactive = score below 0.9.", "data": [{"test": "CEETOX_H295R_MTT_cell_viability: Viability Assessment in the CeeTox HT-H295R MTT Assay (AID 2283718; active = hit-call score of the fitted dose curve at least 0.9, where 1 is the maximum; inactive = score below 0.9;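 as to AC50: curve fitted both ways so AC50 may mark viability loss or gain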)", "method_in_brief": "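H295R cells prestimulated 48 h with 10 uM forskolin, then exposed 48 h to test chemical (0.1% DMSO final). Viability by MTT (0.5 mg/ml, 4 h, 37 C), absorbance 570/650 nm; percent change versus DMSO, bidirectional fit.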", "values": [{"smiles": "CCCC=C(C=O)CC", "outcome": "inactive"}, {"smiles": "N#Cc1ccc(C2CCCc3cncn32)cc1", "note": "(stereo unspecified)", "outcome": "inactive"}, {"smiles": "C=C[C@@]1(C)CC(=O)[C@]2(O)[C@@]3(C)[C@@H](O)CCC(C)(C)[C@@H]3[C@H](O)[C@H](OC(C)=O)[C@@]2(C)O1", "outcome": "inactive"}, {"smiles": "CCN1CN(CC)CN(CC)C1", "AC50": "0.396 µM (active)"}]}, {"test": "ACEA_AR_agonist_AUC_viability: ACEA Biosciences xCELLigence Real-Time Cell Analysis on Androgen Receptor Agonism for Viability (AID 2283775);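 as to AC50: viability read 80 hours after compound addition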", "method_in_brief": "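Viability endpoint from xCELLigence impedance in 22Rv1 prostate cells at 80 h. Eight-point series, 100 uM maximum final.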", "values": [{"smiles": "CCCCC(CC)COC(=O)/C=C/c1ccc(OC)cc1", "note": "(stereo unspecified)", "outcome": "inactive"}, {"smiles": "Cc1cc(C)n(CO)n1", "outcome": "inactive"}, {"smiles": "CC(=O)OC(C)c1ccccc1", "note": "(stereo unspecified)", "outcome": "inactive"}, {"smiles": "CCCCCCCCCCCCCCCCCCOS(=O)(=O)O", "outcome": "inactive"}, {"smiles": "CC(C)COC(=O)CC(C(=O)OCC(C)C)S(=O)(=O)O", "note": "(stereo unspecified)", "outcome": "inactive"}, {"smiles": "CCCCNC(=S)NCCCC", "outcome": "inactive"}, {"smiles": "O=C(OCCc1ccccc1)c1ccccc1", "outcome": "inactive"}, {"smiles": "CCCCCCCCCCCCCC(=O)OC(C)C", "outcome": "inactive"}, {"smiles": "CC12CCC(CC1)C(C)(C)O2", "outcome": "inactive"}, {"smiles": "NC(=O)Nc1ccccc1", "outcome": "inactive"}, {"smiles": "CCCC=C(C=O)CC", "outcome": "inactive"}, {"smiles": "N#Cc1ccc(C2CCCc3cncn32)cc1", "note": "(stereo unspecified)", "outcome": "inactive"}, {"smiles": "CCCCC(C=O)CC", "note": "(stereo unspecified)", "outcome": "inactive"}, {"smiles": "CCC[Si](OC)(OC)OC", "outcome": "inactive"}, {"smiles": "C=C[C@@]1(C)CC(=O)[C@]2(O)[C@@]3(C)[C@@H](O)CCC(C)(C)[C@@H]3[C@H](O)[C@H](OC(C)=O)[C@@]2(C)O1", "AC50": "6.78 µM (active)"}, {"smiles": "Cc1c(C(=O)c2c[nH]n(C)c2=O)ccc(S(C)(=O)=O)c1C1=NOCC1", "outcome": "inactive"}, {"smiles": "O=C(Oc1ccccc1)c1ccccc1O", "outcome": "inactive"}, {"smiles": "CC1=CCC2CC1C2(C)C", "note": "(stereo unspecified)", "outcome": "inactive"}, {"smiles": "CCN1CN(CC)CN(CC)C1", "outcome": "inactive"}, {"smiles": "C=C[Si](OCCOC)(OCCOC)OCCOC", "outcome": "inactive"}, {"smiles": "C=C(C)C1CC=C(C)CC1", "note": "(stereo unspecified)", "outcome": "inactive"}, {"smiles": "CN(C)Cc1cc(CN(C)C)c(O)c(CN(C)C)c1", "AC50": "4.16 µM (active)"}, {"smiles": "CCCC(CC)c1ccccc1", "note": "(stereo unspecified)", "outcome": "inactive"}, {"smiles": "CCCCC(CC)COS(=O)(=O)O", "note": "(stereo unspecified)", "outcome": "inactive"}, {"smiles": "CCOC(=O)c1ccccc1C", "outcome": "inactive"}, {"smiles": "CCCCNS(=O)(=O)c1ccc(C)cc1", "outcome": "inactive"}, {"smiles": "Fc1ccc(Br)cc1", "outcome": "inactive"}, {"smiles": "C[Si](C)(C)N[Si](C)(C)C", "outcome": "inactive"}, {"smiles": "CC(C)c1cc(C(C)C)cc(C(C)C)c1", "outcome": "inactive"}, {"smiles": "CC1=CC=C(C(C)C)CC1", "outcome": "inactive"}, {"smiles": "O=C(O)C1CCC(C(=O)O)CC1", "note": "(stereo unspecified)", "outcome": "inactive"}, {"smiles": "O=C(O)CCC(=O)O", "outcome": "inactive"}]}, {"test": "ACEA_AR_antagonist_AUC_viability: ACEA Biosciences xCELLigence Real-Time Cell Analysis on Androgen Receptor Antagonism for Viability (AID 2283776);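 also: area under impedance growth curve at 80 h after dosing as viability; hits lower the growth signal relative to DMSO meaning cytotoxicity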", "method_in_brief": "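22Rv1 human prostate cancer cells were seeded on electrode plates, monitored overnight, then exposed to eight 1:4 dilutions from 100 uM final. Impedance-based growth kinetics at 80 h gave an AUC viability endpoint normalized to DMSO.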", "values": [{"smiles": "Cc1cc(C)n(CO)n1", "outcome": "inactive"}, {"smiles": "CC(=O)OC(C)c1ccccc1", "note": "(stereo unspecified)", "outcome": "inactive"}, {"smiles": "O=C(OCCc1ccccc1)c1ccccc1", "outcome": "inactive"}, {"smiles": "CCCCCCCCCCCCCC(=O)OC(C)C", "outcome": "inactive"}, {"smiles": "NC(=O)Nc1ccccc1", "outcome": "inactive"}, {"smiles": "N#Cc1ccc(C2CCCc3cncn32)cc1", "note": "(stereo unspecified)", "outcome": "inactive"}, {"smiles": "CCC[Si](OC)(OC)OC", "outcome": "inactive"}, {"smiles": "C=C[C@@]1(C)CC(=O)[C@]2(O)[C@@]3(C)[C@@H](O)CCC(C)(C)[C@@H]3[C@H](O)[C@H](OC(C)=O)[C@@]2(C)O1", "outcome": "inactive"}, {"smiles": "Cc1c(C(=O)c2c[nH]n(C)c2=O)ccc(S(C)(=O)=O)c1C1=NOCC1", "outcome": "inactive"}, {"smiles": "CCN1CN(CC)CN(CC)C1", "outcome": "inactive"}, {"smiles": "CCCC(CC)c1ccccc1", "note": "(stereo unspecified)", "outcome": "inactive"}, {"smiles": "CCCCC(CC)COS(=O)(=O)O", "note": "(stereo unspecified)", "outcome": "inactive"}, {"smiles": "CCOC(=O)c1ccccc1C", "outcome": "inactive"}, {"smiles": "C[Si](C)(C)N[Si](C)(C)C", "outcome": "inactive"}, {"smiles": "CC(C)c1cc(C(C)C)cc(C(C)C)c1", "outcome": "inactive"}]}]}
